Among all 5,500 compounds or so, about 2,000 (36%) were called active. Inconclusive results (about 18%) are left out. Cut-off read from the data, not from the text of the source: active = normalized growth mostly below about 0.91 (no sharp cut-off); inconclusive = no clear call, values can overlap the other calls; inactive = mostly above about 0.92. The list shows a part of the results.
Assay: chemical genetic growth profiling, strain panel (AID 1159580);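 note: tested at 20 µM; growth read once vehicle control cultures reached saturation at 30 °C; 1 = growth at the plate median or of vehicle wells; lower values mean less growth of the strain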
Conditions: growth OD

Measured: normalized growth

Nc1ncn([C@@H]2O[C@H](CO)[C@@H](O)[C@H]2O)c(=O)n1
inactive: S. cerevisiae deletion strains, locus YJR066W, strain TOR1, hits give low values 0.948 | S. cerevisiae deletion strains, locus YKL009W, strain mrt4, hits give low values 1 | S. cerevisiae deletion strains, locus YKL068W, hits give low values 0.997 | S. cerevisiae deletion strains, locus YKL085W, strain MDH1 (second series), hits give low values 0.989 | S. cerevisiae deletion strains, locus YKL085W, strain MDH1, hits give low values 0.989 | S. cerevisiae deletion strains, locus YKL160W, strain elf1, hits give low values 0.99 | S. cerevisiae deletion strains, locus YKL190W, strain CNB1, hits give low values 1.01 | S. cerevisiae deletion strains, locus YKR001C, strain vps1, hits give low values 1.02 | S. cerevisiae deletion strains, locus YKR026C, strain gcn3, hits give low values 1.07 | S. cerevisiae deletion strains, locus YKR091W, strain srl3, hits give low values 0.967 | S. cerevisiae deletion strains, locus YLL001W, strain dnm1, hits give low values 0.952 | S. cerevisiae deletion strains, locus YLL026W, hits give low values 0.997 | S. cerevisiae deletion strains, locus YLL041C, strain sdh2, hits give low values 0.989 | S. cerevisiae deletion strains, locus YLR027C, strain aat2, hits give low values 0.985 | S. cerevisiae deletion strains, locus YLR039C, strain RIC1, hits give low values 1.01 | S. cerevisiae deletion strains, locus YLR058C, strain SHM2, hits give low values 1.02 | S. cerevisiae deletion strains, locus YLR102C, strain apc9, hits give low values 0.993 | S. cerevisiae deletion strains, locus YLR113W, strain HOG1, hits give low values 0.951 | S. cerevisiae deletion strains, locus YLR221C, strain rsa3, hits give low values 1.01 | S. cerevisiae deletion strains, locus YLR258W, strain gsy2, hits give low values 0.992 | S. cerevisiae deletion strains, locus YLR262C, strain YPT6 (second series), hits give low values 0.955 | S. cerevisiae deletion strains, locus YLR262C, strain YPT6, hits give low values 1.06 | S. cerevisiae deletion strains, locus YLR268W, strain sec22, hits give low values 0.99 | S. cerevisiae deletion strains, locus YLR320W, strain mms22, hits give low values 1 | S. cerevisiae deletion strains, locus YLR330W, strain CHS5, hits give low values 1 | S. cerevisiae deletion strains, locus YLR342W, strain FKS1 (second series), hits give low values 1 | S. cerevisiae deletion strains, locus YLR342W, strain FKS1, hits give low values 0.932 | S. cerevisiae deletion strains, locus YLR357W, strain rsc2, hits give low values 1.01 | S. cerevisiae deletion strains, locus YLR370C, strain arc18, hits give low values 0.985 | S. cerevisiae deletion strains, locus YLR371W, strain rom2, hits give low values 0.994 | S. cerevisiae deletion strains, locus YLR384C, strain iki3, hits give low values 0.974 | S. cerevisiae deletion strains, locus YLR418C, strain cdc73, hits give low values 0.973 | S. cerevisiae deletion strains, locus YML016C, strain PPZ1, hits give low values 1.01 | S. cerevisiae deletion strains, locus YML032C, strain rad52, hits give low values 0.998 | S. cerevisiae deletion strains, locus YML120C, strain ndi1, hits give low values 0.986 | S. cerevisiae deletion strains, locus YML124C, strain tub3, hits give low values 1 | S. cerevisiae deletion strains, locus YMR058W, strain fet3, hits give low values 0.989 | S. cerevisiae deletion strains, locus YMR078C, strain ctf18, hits give low values 0.992 | S. cerevisiae deletion strains, locus YMR125W, strain sto1, hits give low values 0.962 | S. cerevisiae deletion strains, locus YMR129W, hits give low values 0.996 | S. cerevisiae deletion strains, locus YMR205C, strain PFK2, hits give low values 0.967 | S. cerevisiae deletion strains, locus YMR223W, strain ubp8, hits give low values 0.989 | S. cerevisiae deletion strains, locus YMR231W, strain pep5, hits give low values 0.985 | S. cerevisiae deletion strains, locus YMR307W, strain GAS1, hits give low values 0.982 | S. cerevisiae deletion strains, locus YNL067W, strain RPL9B, hits give low values 1.02 | S. cerevisiae deletion strains, locus YNL071W, strain lat1, hits give low values 1.01 | S. cerevisiae deletion strains, locus YNL153C, strain GIM3, hits give low values 1.04 | S. cerevisiae deletion strains, locus YNL183C, strain NPR1, hits give low values 0.935 | S. cerevisiae deletion strains, locus YNL209W, strain ssb2, hits give low values 0.997 | S. cerevisiae deletion strains, locus YNL233W, strain BNI4, hits give low values 1.03 | S. cerevisiae deletion strains, locus YNL248C, strain rpa49, hits give low values 0.951 | S. cerevisiae deletion strains, locus YNL250W, strain rad50, hits give low values 1.01 | S. cerevisiae deletion strains, locus YNL271C, strain bni1, hits give low values 1 | S. cerevisiae deletion strains, locus YNL298W, strain CLA4, hits give low values 1 | S. cerevisiae deletion strains, locus YNL307C, strain MCK1, hits give low values 0.998 | S. cerevisiae deletion strains, locus YNL322C, strain KRE1 (second series), hits give low values 0.978 | S. cerevisiae deletion strains, locus YNL322C, strain KRE1, hits give low values 1.01 | S. cerevisiae deletion strains, locus YNR049C, strain mso1, hits give low values 0.968 | S. cerevisiae deletion strains, locus YNR052C, strain pop2, hits give low values 0.993 | S. cerevisiae deletion strains, locus YOL006C, strain TOP1, hits give low values 1.07 | S. cerevisiae deletion strains, locus YOL012C, strain htz1 0.991 | S. cerevisiae deletion strains, locus YOL147C, strain pex11, hits give low values 1 | S. cerevisiae deletion strains, locus YOR001W, strain rrp6, hits give low values 0.976 | S. cerevisiae deletion strains, locus YOR061W, strain CKA2, hits give low values 1.02 | S. cerevisiae deletion strains, locus YOR069W, strain VPS5, hits give low values 1.01 | S. cerevisiae deletion strains, locus YOR070C, strain gyp1, hits give low values 0.99 | S. cerevisiae deletion strains, locus YOR080W, strain dia2, hits give low values 0.967 | S. cerevisiae deletion strains, locus YOR083W, strain WHI5, hits give low values 0.968 | S. cerevisiae deletion strains, locus YOR106W, strain vam3, hits give low values 0.959 | S. cerevisiae deletion strains, locus YOR136W, strain idh2, hits give low values 1 | S. cerevisiae deletion strains, locus YOR144C, strain elg1, hits give low values 0.99 | S. cerevisiae deletion strains, locus YOR184W, strain ser1, hits give low values 0.996 | S. cerevisiae deletion strains, locus YOR231W, strain MKK1, hits give low values 0.974 | S. cerevisiae deletion strains, locus YOR265W, strain rbl2, hits give low values 0.989 | S. cerevisiae deletion strains, locus YOR270C, strain vph1, hits give low values 0.958 | S. cerevisiae deletion strains, locus YOR290C, strain snf2, hits give low values 1.01 | S. cerevisiae deletion strains, locus YOR316C, strain cot1, hits give low values 0.997 | S. cerevisiae deletion strains, locus YPL051W, strain arl3, hits give low values 0.992 | S. cerevisiae deletion strains, locus YPL078C, strain atp4, hits give low values 0.958 | S. cerevisiae deletion strains, locus YPL106C, strain sse1, hits give low values 0.978 | S. cerevisiae deletion strains, locus YPL240C, strain hsp82, hits give low values 0.986 | S. cerevisiae deletion strains, locus YPL241C, strain CIN2, hits give low values 1.01 | S. cerevisiae deletion strains, locus YPL256C, strain CLN2, hits give low values 0.975 | S. cerevisiae deletion strains, locus YPR119W, strain clb2, hits give low values 0.99 | S. cerevisiae deletion strains, locus YPR141C, strain kar3, hits give low values 0.99 | S. cerevisiae deletion strains, locus YPR163C, strain tif3, hits give low values 0.998 | S. cerevisiae deletion strains, locus YPR167C, strain met16, hits give low values 0.994 | S. cerevisiae deletion strains, strain wtn01, hits give low values 1.01 | S. cerevisiae strains, strain wild type, hits give low values 1.01

— PubChem BioAssay AID1159580 (chemical genetic matrix, 2015)
